Assay results reported in PubChem BioAssay AID422 (Emory University Molecular Libraries Screening Center, 2006).
Where “and” joins values, the source holds several entries; their conditions need not be identical. Equal entries are not always repeated. About 310 (0.19%) of roughly 160,000 compounds were called active. This is one part of a sample in which actives are shown more often than they occur. Rule as the data show it: active = inhibition above about 30%; inactive = the rest. The source holds several records for some structures; these can differ, active in one and inactive in another.

Molecular target: 14-3-3 protein gamma (Homo sapiens) (UniProt P61981)
Sequence (P61981 whole entry, looked up): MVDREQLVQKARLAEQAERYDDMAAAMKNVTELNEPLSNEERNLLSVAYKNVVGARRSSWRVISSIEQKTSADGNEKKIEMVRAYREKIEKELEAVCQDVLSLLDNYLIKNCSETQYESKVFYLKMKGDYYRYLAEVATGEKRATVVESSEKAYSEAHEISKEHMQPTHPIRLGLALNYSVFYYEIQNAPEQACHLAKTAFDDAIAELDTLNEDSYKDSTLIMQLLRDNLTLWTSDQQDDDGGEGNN
Test: modulators of 14-3-3 gamma protein binding, primary screen, biochemical, fluorescence polarization (AID 422);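 also: 0% = protein plus tracer without compound and 100% = blank with tracer alone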
Conditions: FP, 14-3-3gamma / TMR-pS259-Raf peptide binding; at 40 µM; stronger effect = higher value

SMILES | inhibition
O=C(Nc1c2c(nn1-c1ccc(F)cc1)CSC2)c1cccc(F)c1 | -4.31% (inactive)
CCc1ccc(OCCSc2nc3ccccc3c(=O)[nH]2)cc1 | -1.81% (inactive)
COc1ccc(C2C=C(c3ccc(OC(F)F)cc3)Nc3ncnn32)cc1 (stereo not drawn) | 4.5% (inactive)
O=[N+]([O-])c1ccc(N2CCN(S(=O)(=O)c3ccc4ccccc4c3)CC2)cc1NCc1ccco1 | -5.05% (inactive)
O=C1NC(c2ccc(Cl)cc2)C(C(=O)c2ccccc2)C(O)(C(F)(F)F)N1 (stereo not drawn) | 9.54% (inactive)
O=C(O)c1ccccc1C(=O)Nc1cccc2cccnc12 | 52.6% (active)
CC(C)(C)c1ccc(-c2nc(Cc3ccc(Cl)cc3)no2)cc1 | -5.54% (inactive)
Cc1ccc(/C(O)=C2\C(=O)C(=O)N(CCC(=O)O)C2c2ccc(Br)cc2)cc1 (stereo not drawn) | -1.96% (inactive)
COc1ccc(C2C3=C(CCCC3=O)OC3=C2C(=O)CCC3)cc1 | 0.11% (inactive)
O=C1c2cccc3c(N=Cc4ccccc4O)ccc(c23)C(=O)N1c1ccccc1 | 31.4% (active)
S=c1[nH]nc(-c2cccs2)n1Cc1ccc2c(c1)OCO2 | -5.66% (inactive)
O=C(Nc1ccccc1C(F)(F)F)c1ccc(SC2CCCCC2)c([N+](=O)[O-])c1 | -3.43% (inactive)
CSc1nnc2c(n1)OC(c1ccccc1Cl)Nc1ccccc1-2 (stereo not drawn) | 31.9% (active)
CCOC(=O)C(NC(=O)c1ccc(OC)cc1)(NC1CCCCC1)C(F)(F)F (stereo not drawn) | -6.18% (inactive)
O=C(NCCc1ccccc1)C1Cc2ccccc2CN1S(=O)(=O)c1cccs1 (stereo not drawn) | -6.94% (inactive)
Cc1ccc(C2OC3(C(=O)c4ccccc4C3=O)C3C(=O)N(c4ccc(Br)cc4)C(=O)C23)cc1 (stereo not drawn) | -39.8% (inactive)
COc1ccc(C2=NN(c3ccccc3)C(c3ccc(F)cc3)C2)cc1 (stereo not drawn) | -10.6% (inactive)
COc1cc([N+](=O)[O-])ccc1NC(=O)C1CC(=O)NC(=Nc2ccc(C)cc2)S1 (stereo not drawn) | 1.95% (inactive)
CC1=C(C(=O)OCCc2ccccc2)C(c2cccc([N+](=O)[O-])c2)NC(=O)N1 (stereo not drawn) | -4.75% (inactive)
CCC(C)Nc1ncnc2c1cnn2-c1cccc(C)c1 (stereo not drawn) | 2.9% (inactive)

SMILES | inhibition
Cc1c(Cl)c(C)c([N+](=O)[O-])c(O)c1C=Nc1ccc(Br)cc1C(=O)O | 46.9% (active)
CC1CCN(S(=O)(=O)c2ccc3ncn(CC(=O)N4CCN(Cc5ccccc5)CC4)c(=O)c3c2)CC1 | 1.95% (inactive)
COc1ccc(C)cc1NC(=O)C1(S(=O)(=O)c2ccc(Cl)cc2)CC1 | -7.62% (inactive)
COCCn1c(=S)[nH]c2cc(C(=O)N3CCN(C(=O)c4ccco4)CC3)ccc2c1=O | 2.47% (inactive)
CCOc1ccc(S(=O)(=O)N2CCC(C)CC2)c2ccccc12 | -10.1% (inactive)
COc1ccc(-c2nc(CS(=O)CC(=O)N3CCc4ccccc4C3)c(C)o2)cc1 (stereo not drawn) | -4.26% (inactive)
CCOC(=O)c1ccc(N2C(=O)C3CCCCC3C2=O)cc1 (stereo not drawn) | -3.67% (inactive)
COc1ccc(N2C(=O)CCC(C(=O)Nc3ccc(Br)cc3C)C2c2ccc(OC)c(OC)c2)cc1 (stereo not drawn) | -9.11% (inactive)
COC(=O)C1=C(C)N=C2SC(C)C(=O)N2C1c1ccc(C)cc1 (stereo not drawn) | -10.9% (inactive)
O=C(NCCCN1CCCC1)c1ccc(N2CCCC2=O)cc1 | 2.82% (inactive)
O=C(CSc1nc2ccccc2[nH]1)c1cccs1 | -10.8% (inactive) and -0.41% (inactive)
CC1=C(C(=O)OCC2CCCO2)C(c2ccccc2Cl)C2=C(CCCC2=O)N1 (stereo not drawn) | -2.91% (inactive)
CCC(=O)N1CCc2cc(S(=O)(=O)CCC(=O)N3CCN(c4cccc(OC)c4)CC3)ccc21 | 3.36% (inactive)
COc1ccc(N=Cc2c(O)[nH]c3ccccc23)cc1OC | -6.05% (inactive)
CCC(C)(C(=O)NC1CCCCC1)N(C(=O)CC1NC(=O)NC1=O)c1ccccc1 (stereo not drawn) | -2.16% (inactive)
C=CCSc1nc2ccccc2[nH]1 | 50.5% (active) and -1.38% (inactive)
CCOc1ccc(N=Cc2c(O)c(C(=O)Nc3ccccc3C)cc3ccccc23)cc1 | 79.8% (active)
N#Cc1c(N2CCCCCC2)ncc2cc3ccccc3nc12 | 143% (active)
Cc1cccc(-n2ncc3c(N4CCc5ccccc54)ncnc32)c1 | -10.6% (inactive) and 1.75% (inactive)
O=C(O)c1ccc(N2NC(c3ccccc3)=CC2O)cc1 (stereo not drawn) | -4.41% (inactive)

SMILES | inhibition
Cc1ccc(-c2cc(C(=O)OCC(C)C)c3cc(C)ccc3n2)cc1 | 3.92% (inactive)
Cc1cccc2cc(C#N)c(N3CCCC3)nc12 | -5.89% (inactive)
COc1cccc(-c2nn(C)c3sc(C(=O)NCCCOC(C)C)cc23)c1 | -12.3% (inactive)
Cc1cc(OCC(=O)Nc2sc3c(c2C(N)=O)CCCC3)ccc1[N+](=O)[O-] | -9.64% (inactive)
Cc1cc(N2CC(C)CC(C)C2)nc2ccc([N+](=O)[O-])cc12 (stereo not drawn) | -9.05% (inactive)
CC(=O)OCC#CCSc1nc2ccccc2o1 | -1.9% (inactive)
Clc1ccc2nc(-c3ccsc3)c(NC3CCCCC3)n2c1 | 1.17% (inactive)
Cc1ccccc1N=Cc1cccc([N+](=O)[O-])c1O | 5.41% (inactive)
COc1cc(NS(=O)(=O)c2c(C)n[nH]c2C)cc(OC)c1 | -0.99% (inactive)
O=C(Cn1cnc([N+](=O)[O-])c1)C1CC1 | 7.38% (inactive)
O=C(Oc1ccc(C2NC(=O)c3c(sc4c3CCCC4)N2)cc1)c1ccccc1 (stereo not drawn) | -5.95% (inactive)
Cc1ccc(Cl)cc1N1C(=O)C(N2C(=O)c3ccc([N+](=O)[O-])cc3C2=O)C1c1cccc(F)c1 (stereo not drawn) | -4.78% (inactive)
CCc1ccc2oc(-c3cc(NC(=O)c4ccc(OC)cc4)ccc3Cl)nc2c1 | -44.5% (inactive)
CCSCCOC(=O)C1=C(C)NC(=O)NC1c1ccc(OC)cc1 (stereo not drawn) | -1.92% (inactive)
O=C(Nc1ccc(-c2nc3ccc(NC(=O)c4ccc(Br)o4)cc3[nH]2)cc1)c1ccc(Br)o1 | -23.6% (inactive)
CCOc1ccc(S(=O)(=O)NC2CCCC2)c2cccnc12 | -6.1% (inactive)
Fc1ccc(Nc2nc(NCc3ccccc3)c3ccccc3n2)cc1 | -3.64% (inactive)
CC(=O)COc1cc(C)cc2oc(=O)c(Cc3ccccc3)c(C)c12 | 4.62% (inactive)
